High-throughput results: PubChem, several laboratories
HIF-2a inh – HIF-2a reporter inhibitors, primary screen, luminescence, 786-0 RCC cells; AID 624352, 2012; inhibition, % at 18.8 µM; 786-0 RCC cells HIF-2a reporter, luciferase luminescence, overnight; 0.72% of 360,000 active;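 active = inhibition of the luminescence signal of 40% or more relative to plate controls, in a single-dose primary screen at 18.75 µM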
PAX8 reporter – inhibitors of PAX8-driven TPO luciferase reporter, primary screen, RMG-I cells, single concentration; SteadyGlo, 24 h; inhibition, % at 12.6 µM; 1.2% of 360,000 active; AID 652154, 2013;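 active = mean replicate inhibition at least 60% with every replicate also reaching 60%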;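 also: luciferase light reporting Pax8 driven TPO promoter activity; plate controls were median of neutral control wells for no effect and mitoxantrone controls for full effect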
MITF TRPM1 inh – inhibitors of MITF-dependent TRPM1 promoter reporter, primary screen, cell-based, SK-MEL-5, single point, luciferase | AID 488899, 2010 | inhibition, % at 12.5 µM | 0.83% of 330,000 active | SK-MEL-5 TRPM1 promoter luciferase, 24 h;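 active = mean inhibition across replicates of 60% or more, whatever share of single replicates reaches that level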
LMP1 NFkB inh – EBV LMP1-driven NF-kappaB luciferase reporter inhibitors, primary screen, cell-based, luminescence, single point | LMP1-induced NF-kappaB luciferase reporter cells | inhibition, % at 12.5 µM | 0.69% of 350,000 active | AID 504558, 2011; in the data active = inhibition above about 41%;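 also: 0% = neutral control wells and 100% = reference inhibitor control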
Peg3 promoter – Peg3 promoter-driven luciferase inhibitors, primary screen, cell-based, HeLa, luciferase luminescence; AID 588405, 2011; 1.7% of 360,000 active; inhibition, % at 20 µM; HeLa PEG-Prom luciferase reporter, overnight;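 active = inhibition of at least 50% at 20 µM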
Shn3 inh set2 – reduction of Shn3 3'UTR firefly luciferase signal, primary screen, Schnurri-3 inhibitor project, cell-based, Clone20 osteoblasts, set 2; Clone20 osteoblast Shn3 3'UTR firefly luciferase, 24 h; inhibition, % at 12.5 µM; 0.52% of 360,000 active; AID 588674, 2011;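 active = mean inhibition of at least 75% with every replicate also reaching 75%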;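 also: 0% = median of neutral control wells and 100% = pilot-screen positive control compound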
Numbers without * were called inactive. Compounds with a hit are over-represented: about 2.8% of the library has one in this group of screens.

How did O=C(Cc1ccccn1)N1CCCCN2[C@H](CO)[C@@H](c3ccc(Br)cc3)[C@@H]2C1 do in these assays?
PAX8 reporter: -25.5

What do the screens show for `CN1[C@@H]2c3cccc(=O)n3C[C@H]1[C@H](CO)[C@H]2C(=O)NCC1CC1`?
PAX8 reporter: -9.2

Results for O=C(N/N=C/c1c(O)n(C2CCCCC2)c(=S)[nH]c1=O)c1ccccc1O ?
HIF-2a inh: -50.4; PAX8 reporter: -5.6; MITF TRPM1 inh: 10.7; LMP1 NFkB inh: 42.1*; Peg3 promoter: -22.8; Shn3 inh set2: 0.5

Results for Cc1cccc(CN2CCN(Cc3ccc(Cl)cc3)CC2)c1 ?
HIF-2a inh: 20.8; MITF TRPM1 inh: -8.5; LMP1 NFkB inh: 84.1*; Peg3 promoter: 17.6; Shn3 inh set2: 14.7

What do the screens show for `COc1ccc(CCN)cc1OC`?
HIF-2a inh: 16.9; MITF TRPM1 inh: 2.8; LMP1 NFkB inh: -0.1; Peg3 promoter: 6.6; Shn3 inh set2: 0.6

How did NCCc1ccc(OCc2ccccc2)c(OCc2ccccc2)c1 do in these assays?
HIF-2a inh: 18.0; PAX8 reporter: 28.6; MITF TRPM1 inh: 98.1*; LMP1 NFkB inh: -2.3; Peg3 promoter: 106.6*; Shn3 inh set2: 5.2

What do the screens show for `N[C@@H](Cc1ccc(N(CCCl)CCCl)cc1)C(=O)O`?
HIF-2a inh: -5.3; PAX8 reporter: 16.4; MITF TRPM1 inh: -7.0; LMP1 NFkB inh: 49.9*; Peg3 promoter: 0.9; Shn3 inh set2: 30.5

Results for COC(=O)[C@H]1[C@H](CO)[C@H]2Cn3c(ccc(-c4cccc(OC)c4)c3=O)[C@@H]1N2C(=O)c1ccccc1F ?
PAX8 reporter: -2.0

What do the screens show for `COC(=O)[C@@H]1[C@@H](CO)[C@@H]2Cn3c(ccc(-c4ccccc4F)c3=O)[C@H]1N2Cc1ccccc1`?
PAX8 reporter: 9.9

How did O=C(Cc1ccccn1)N1CCCCN2[C@@H](CO)[C@@H](c3ccc(-c4ccccc4)cc3)[C@@H]2C1 do in these assays?
PAX8 reporter: -9.4

How did ClCCN(CCCl)c1ccc(-n2cnc3c(Cl)ncnc32)cc1 do in these assays?
HIF-2a inh: 36.4; PAX8 reporter: 24.1; MITF TRPM1 inh: 83.5*; LMP1 NFkB inh: 23.0; Peg3 promoter: 103.9*; Shn3 inh set2: 20.3

What do the screens show for `NC(Cc1ccc(O)cc1)C(=O)NN=Cc1ccc(N(CCCl)CCCl)cc1` (configuration not stated)?
HIF-2a inh: 12.1; PAX8 reporter: 14.3; MITF TRPM1 inh: 3.6; LMP1 NFkB inh: 47.5*; Peg3 promoter: -1.5; Shn3 inh set2: 12.0

What do the screens show for `COc1cc2c(c(OC)c1OC)-c1ccc(O)cc1[C@@H](NC(C)=O)CC2`?
HIF-2a inh: 23.8; PAX8 reporter: 90.0*; MITF TRPM1 inh: 65.1*; LMP1 NFkB inh: 8.5; Peg3 promoter: -43.0; Shn3 inh set2: 21.2

Results for CN(C)C(=S)SSC(=S)N(C)C ?
HIF-2a inh: 24.2; PAX8 reporter: -2.0; MITF TRPM1 inh: 57.8; LMP1 NFkB inh: 13.2; Peg3 promoter: 55.9*; Shn3 inh set2: 55.3

How did O=[N+]([O-])c1ccc(C[n+]2c(-c3ccccc3)cc(-c3ccccc3)cc2-c2ccccc2)cc1 do in these assays?
HIF-2a inh: 11.3; PAX8 reporter: 78.5*; MITF TRPM1 inh: 11.3; LMP1 NFkB inh: 1.1; Peg3 promoter: -15.4; Shn3 inh set2: 0.3

Results for O=C(Cc1ccccn1)N1CCCCN2[C@H](C1)[C@@H](c1ccc(C#Cc3ccccc3)cc1)[C@@H]2CO ?
PAX8 reporter: 10.3

What do the screens show for `CCOc1ccc(Cl)cc1CNCCc1ccccc1F`?
HIF-2a inh: 4.1; PAX8 reporter: -15.1; MITF TRPM1 inh: -5.4; LMP1 NFkB inh: 15.0; Peg3 promoter: 73.7*; Shn3 inh set2: 7.0

Results for O=C(Cc1cccnc1)N1CCCCN2[C@H](CO)[C@H](c3ccc(/C=C/c4ccccc4)cc3)[C@@H]2C1 ?
PAX8 reporter: 6.7

What do the screens show for `C[N+]1(C)[C@@H]2CC[C@H]1CC(OC(=O)C(CO)c1ccccc1)C2` (some centres not stated)?
HIF-2a inh: 4.7; PAX8 reporter: -5.3; MITF TRPM1 inh: -10.1; LMP1 NFkB inh: 80.0*; Peg3 promoter: 0.4; Shn3 inh set2: -3.5

Results for Cc1cccc(CN2CCN(c3ccc(Cl)cc3)CC2)c1 ?
HIF-2a inh: 9.9; PAX8 reporter: 9.5; MITF TRPM1 inh: -13.4; LMP1 NFkB inh: 0.3; Peg3 promoter: 11.0; Shn3 inh set2: 13.2

How did CN1C2CCC1/C(=C/c1ccccn1)C(=O)/C2=C\c1ccccn1 do in these assays?
HIF-2a inh: 88.4*; PAX8 reporter: 106.6*; MITF TRPM1 inh: 96.8*; LMP1 NFkB inh: 92.6*; Peg3 promoter: 99.4*; Shn3 inh set2: 92.7*

Results for CCCCCc1nc2ccccc2c(=O)n1-c1ccccc1[N+](=O)[O-] ?
HIF-2a inh: 18.0; PAX8 reporter: -4.9; MITF TRPM1 inh: -6.7; LMP1 NFkB inh: 1.8; Peg3 promoter: 23.9; Shn3 inh set2: 28.8

Results for O=C1NCN(c2ccccc2)C12CCN(C(c1nnnn1-c1ccc3c(c1)OCCO3)C1CC1)CC2 (configuration not stated) ?
HIF-2a inh: 32.3; PAX8 reporter: 1.7; Peg3 promoter: 21.8; Shn3 inh set2: -2.8

Results for CCCNC(=O)[C@@H]1[C@@H](CO)[C@@H]2Cn3c(cccc3=O)[C@@H]2N1C ?
PAX8 reporter: -9.8

What do the screens show for `O=C1NCN(c2ccccc2)C12CCN(C(c1ccccc1OC(F)(F)F)c1nnnn1Cc1ccccc1)CC2` (configuration not stated)?
HIF-2a inh: -10.0; PAX8 reporter: 31.9; Peg3 promoter: 91.1*; Shn3 inh set2: 20.8

How did N#Cc1ccc(-c2ccc([C@H]3[C@@H](CO)N4CCCCN(C(=O)Cc5ccccc5)C[C@H]34)cc2)cc1 do in these assays?
PAX8 reporter: 18.1

How did COc1ccc(-n2nnnc2C(c2ccccc2)N2CCC(n3c(=O)[nH]c4ccccc43)CC2)cc1 (configuration not stated) do in these assays?
HIF-2a inh: -23.7; PAX8 reporter: 78.4*; Peg3 promoter: 64.3*; Shn3 inh set2: 2.4

What do the screens show for `Cc1ccc(OC(=O)N(C)C[C@H]2OCc3ccccc3-c3c(n(C)c4ccccc34)C(=O)N([C@@H](C)CO)C[C@H]2C)cc1`?
PAX8 reporter: 12.9
